Screening data deposited in PubChem by National Center for Advancing Translational Sciences (NCATS).
Sampled rows, rich in hits. Any-hit rate of the full collection: about 10%.
NS1 inh: influenza NS1 inhibition; Potency, µM (top dose mostly 46.1 µM), without a hit: top-dose activity, positive = more growth; actives 0.4% (n = 270,000); calls by dose curve; also: actives are rising curves; nearly all actives have a fitted effect of over 50% in size
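Recovery from NS1-induced slow growth read by OD600 in budding yeast switched to galactose assay medium (pH 6.0, -URA) at 1:100 dilution. Compound 23 nl per well; the matching strain lacking NS1 serves as control.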
SARS PLP yeast: inhibitors of SARS-CoV papain-like protease in yeast; AID 485353; actives 0.19% (n = 330,000); Potency, µM (top dose mostly 32.9 µM), inactives show top-dose activity, positive = growth rescue, hits mostly activators; S. cerevisiae expressing SARS-CoV PLpro, growth rescue; calls by dose curve; also: 0% is about no effect; nearly all actives have a fitted effect of over 55% in size
Pf growth 48h: inhibits P. falciparum growth in the first generation, 48 h | AID 504832 | actives 5.9% (n = 310,000) | Potency, µM (titrated, usually from 28.7 µM), for inactives: at the highest dose activity change, negative = inhibition, actives largely listed as inhibitors | P. falciparum luciferase growth in erythrocytes, 48 h; also: % is scaled to controls: 0 for no effect and ±100 for the full control effect
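Luciferase-expressing P. falciparum in infected erythrocytes (2% hematocrit, 0.1% parasitemia final) in RPMI 1640/0.5% Albumax were exposed to compound for 48 hours at 37 C, 5% CO2; growth read as luminescence.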
Pf growth 96h: P. falciparum growth inhibition at 96 hours. Potency, µM (highest dose often 28.7 µM), for the others: at the top dose activity change, negative = inhibition, most hits filed as inhibitors. actives 6.9% (n = 320,000). P. falciparum luciferase reporter growth, 96 h; also: % is scaled to controls: 0 for no effect and ±100 for the full control effect
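Parasite growth measured via integrated firefly luciferase reporter in P. falciparum. Infected erythrocytes at 2% hematocrit, 0.05% parasitemia final were treated 96 hours at 37 C under 5% CO2, and luminescence was read.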
* = called active by the depositor; ? = inconclusive; nt = no result shown; [ ] = remark or other dose. Unless noted, calls follow the shape of the dose curve; as a rule, active = well fitted inhibition curve with a large enough effect; inconclusive = small, poorly fitted or top-dose-only effect, or another doubt; inactive = no such curve, though single readings can be large or run the other way. Potency is read from the fitted curve at half-maximal effect.

SMILES	NS1 inh	SARS PLP yeast	Pf growth 48h	Pf growth 96h
C=CCN(C(=O)CNC(=O)c1ccco1)C(C(=O)NC1CCCCC1)c1cccnc1 (stereo unspecified)	3%	0%	-4%	16%
Cc1ccc(CNCC(O)(c2ccccc2)c2ccc(Cl)cc2)cc1 (stereo unspecified)	nt	2%	0.83µM*	1.7µM*
CCCOc1ccc(C(=O)N2CCN(c3ccc(NC(=O)CC)cc3Cl)CC2)cc1	-33%	-17%	6.6µM*	-4%
CC(=O)Nc1nc(C)c(Oc2ccc(C)cc2)c(=O)[nH]1	-2%	1%	?	?
CCOc1ccccc1C(=O)OCC(=O)NCC1CCCCC1	nt	0%	5%	6%
O=C(C1CC=CCC1)N1CCN(S(=O)(=O)c2ccc(F)cc2)CC1 (stereo unspecified)	nt	2%	10%	13%
COc1cccc(C(=O)NC2CC3CCCC(C2)N3CC(=O)Nc2ccc(N(C)C)cc2)c1 (stereo unspecified)	-36%	-3%	?	12µM*
O=C(NCCO)c1ccc2nc(-c3ccco3)c(-c3ccco3)nc2c1	1%	-11%	-1%	nt
Cc1nn(-c2ccc(Cl)cc2)c(=O)c2ccccc12	-1%	0%	74%	123%
CCOC(=O)C1(Cc2ccccc2C(F)(F)F)CCN(C2CCN(C(C)C)CC2)CC1	1%	-1%	6%	15µM*
Cc1ccc(C)c(C(C)NC(=S)NCc2ccc(F)cc2)c1 (stereo unspecified)	-8%	13%	3.3µM*	33%
Cc1ccc(S(=O)(=O)N2CCC(C(=O)OCC(=O)NC3(C#N)CCCCC3)CC2)cc1C	nt	0%	?	14%
CC1C(=O)N2CCCc3cc(S(=O)(=O)NCCc4ccccc4)cc1c32 (stereo unspecified)	6%	-2%	-1%	2.1µM*
CC1Cc2nc(SCC(=O)N3CCOCC3)n(C)c(=O)c2S1 (stereo unspecified)	9%	3%	-3%	-2%
Cc1ccc(S(=O)(=O)N2CCC(C(=O)OCC(=O)N(Cc3ccccc3)C(C)(C)C)CC2)cc1C	nt	-2%	?	-24%
O=C(O)CC(CC(=O)O)C(=O)O	0%	nt	nt	nt
Cc1ccc2c(c1)c(C)cc[n+]2Cc1ccccc1	2%	23%	0.37µM*	0.19µM*
CCn1c(=O)[nH]c2cc(Cl)c(Cl)cc21	-40%	nt	2%	14%
CCCOC(=O)c1ccc(Oc2coc3c(CN(CC)CC)c(O)ccc3c2=O)cc1	-16%	-8%	?	12µM*
COc1ccc(CCN(Cc2ccccn2)C(=S)Nc2ccccc2Cl)cc1OC	nt	5%	?	13µM*
COc1cccc(OCc2nn3c(=O)c(-c4ccccc4)nnc3s2)c1	2%	1%	?	?
COc1ccccc1N1CCN(CC(O)COc2ccc(S(=O)(=O)N3CCOCC3)cc2)CC1 (stereo unspecified)	-4%	-3%	nt	8.3µM*
COC(=O)[C@@]12CCCN1[C@H](c1ccc(-c3ccc4c(c3)OCO4)c(OC)c1)[C@H]1C(=O)N(C)C(=O)[C@H]12	nt	-3%	?	?
CCOC(=O)c1cc(C(=O)NN)c(C)nc1C	3%	9%	12%	9%
CCOC(=O)N1CCN(C(=O)CCS(=O)(=O)c2ccc3c(c2)CC(C)N3C(=O)CC)CC1 (stereo unspecified)	0%	1%	1%	15µM*
SMILES	NS1 inh	SARS PLP yeast	Pf growth 48h	Pf growth 96h
O=C(CN1C(=O)NC2(CCCCCC2)C1=O)Nc1ccc(Br)cc1Br	nt	6%	-11%	-28%
CSc1ccc(/C=N/N2CCN(Cc3ccc(C)cc3C)CC2)cc1	5%	-2%	-1%	-6%
CCC(C)(C)n1nnnc1CN1CCc2ccccc21	10%	1%	0%	nt
Cc1cc2c(c(=O)n1-c1ccccc1)C1O[C@](c3ccsc3)(Cc3ccccc31)O2	-14%	0%[6.58 µM]	?	1.7µM*
CCOC(CNC(=O)CN1C(=O)COc2ccc(S(=O)(=O)N3CC(C)CC(C)C3)cc21)OCC (stereo unspecified)	-18%	-3%	4%	?
CCOc1ccc(S(=O)(=O)n2nc(C)cc2C)cc1	-5%	-5%	-39%	-2%
CSCCC(NC(=O)c1ccccc1)C(=O)NNC(=O)c1csc(N2CCOCC2)n1 (stereo unspecified)	2%	-1%	20%	39%
CC(C)CCNC(=O)c1onc(CSc2ccc(Cl)cc2)c1C(=O)NCCC(C)C	-9%	-2%	?	?
